# In publication PMC5540273 (PLoS ONE, 2017):
# Test system: BMPR2
# Details: concentration: 1 μM, replicates: in singlicate; n = 1
# 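Further: KINOMEscan kinase panel screen.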
row,SMILES,%Inh
1,CN1C(=O)C(Nc2ccc(Cl)c(C(=O)O)c2)=C(c2ccc(Cl)cc2)C1=O [SB-404290],25%
2,Cc1cccc(-c2nc(-c3ccc(S(C)(=O)=O)cc3)sc2-c2ccnc(NCCc3ccccc3)c2)c1,1%
3,COc1cccc(-c2cc(-c3c[nH]nc3-c3ccccn3)ccn2)c1 [GW680338],10%
4,Cl.NC(=O)c1cccc(Nc2nccc(Nc3ccc(Oc4cccc(Cl)c4)c(Cl)c3)n2)c1 [GW659008],3%
5,Cn1ccc2ncnc(Oc3ccc(NC(=O)Nc4ccccc4)cc3)c21,0%
6,Cc1ccc(C(=O)Nc2ccc(Nc3ccnc4cc(-c5ccccn5)ccc34)cc2O)cc1.Cl [GW440146],0%
7,Cc1c(O)cccc1Nc1ccnc2ccc(C(F)(F)F)cc12.Cl [GW466413],0%
8,CC(C)(C)c1ccc(C(=O)Nc2cn3cc(-c4cccnc4)ccc3n2)cc1,1%
9,CC1=C(C(=O)Nc2cc3cn[nH]c3cc2F)C(c2ccc(C(F)(F)F)cc2)CC(=O)N1 (centres unmarked) [GSK429286],6%
10,Cl.c1ccc(-c2n[nH]cc2-c2ccnc(-c3ccc(CN4CCOCC4)cc3)c2)nc1 [GW776245],0%
11,Cc1cccc(-c2cc(Nc3ccncc3)c3ccccc3n2)n1 [GSK223675],0%
12,Cc1cccc(-c2nc(Nc3ccncc3)c3ccccc3n2)n1 [GW855857],0%
13,COc1ccc2nc(-c3cccc(C)n3)nc(Nc3ccncc3)c2c1 [GSK204919],0%
14,COc1ccc(C2=C(Nc3cccc(C(=O)O)c3)C(=O)NC2=O)cc1 [SB-390765],0%
15,COc1ccc(Nc2nccc(-c3cccc(NC(=O)c4cc5cc(F)ccc5[nH]4)c3)n2)cc1 [GSK1229782],15%
16,CCCc1ccc(S(=O)(=O)NC2CCN(c3ccnc(Nc4ccc(F)cc4)n3)C2)cc1 (centres unmarked) [GSK1379715],0%
17,CC(=O)Nc1nc2cnc(Nc3cc(NC(=O)c4cccc(CCC#N)c4)ccc3C)nc2s1,16%

row,SMILES,%Inh
1,Cc1ccc(NC(=O)Nc2cc(C(C)(C)C)nn2-c2ccccc2)cc1 [GSK1014915],37%
2,Cc1cccc(-c2nc(Nc3ccc4[nH]ncc4c3)c3ccccc3n2)n1 [GW857175],18%
3,Cc1cccc(-c2nc(C)cc(Nc3ccncc3)n2)n1 [GSK257997],2%
4,CS(=O)(=O)c1ccc(-c2nc3n(c2-c2ccncc2)CCC3)cc1 [SKF-105942],0%
5,O=C(Nc1ccc2c(c1)OCO2)NC1CCN(c2ccnc(Nc3ccc(F)cc3)n2)C1 (centres unmarked) [GSK1379724],18%
6,O=c1cc(N2CCOCC2)nc2n(Cc3cccc(Cl)c3Cl)ccn12 [GSK2286295],0%
7,COC(=O)c1c(-c2ccccc2)c2cc(OC)ccc2c(=O)n1Cc1ccccc1,0%
8,O=C(Nc1ccccc1)Nc1cccc(Oc2ccc3nccn3n2)c1,0%
9,Fc1cc(Cl)ccc1Nc1ccnc2cc(I)ccc12 [GW551191],8%
10,Cc1ccc(NC(=O)Nc2cccc(Cl)c2)cc1-c1ccc(C(=O)Nc2ccncc2)cc1 [GSK1398468],0%
11,O=C(O)COc1ncnc2cc(-c3ccc4[nH]ncc4c3)sc12,63%
12,Cn1ccc2ncnc(Oc3cccc(C(=O)Nc4ccccc4)c3)c21,14%
13,Cc1ccccc1-n1cnc2c(N)ncnc21 [SKF-97510],0%
14,COc1cc2ncnc(Nc3ccc4nc(-c5ccccc5)[nH]c4c3)c2cc1OC.Cl [GW282450],0%
15,Cl.O=C(Nc1cccc(-c2nn3ncccc3c2-c2ccnc(Nc3cccnc3)n2)c1)c1c(F)cccc1F [GSK312879],0%
16,NC(=O)c1nnc2ccccc2c1N,36%
17,CN(C)CCN(C)C(=O)c1cc(-c2ccncc2)c(-c2ccc(Cl)c(O)c2)o1.Cl.Cl [SB-710397],31%

# Test system: BMX
# Details: concentration: 1 μM, replicates: in singlicate; n = 1
row,SMILES,%Inh
1,CN1C(=O)C(Nc2ccc(Cl)c(C(=O)O)c2)=C(c2ccc(Cl)cc2)C1=O [SB-404290],0%
2,Cc1cccc(-c2nc(-c3ccc(S(C)(=O)=O)cc3)sc2-c2ccnc(NCCc3ccccc3)c2)c1,0%
3,COc1cccc(-c2cc(-c3c[nH]nc3-c3ccccn3)ccn2)c1 [GW680338],12%
4,Cl.NC(=O)c1cccc(Nc2nccc(Nc3ccc(Oc4cccc(Cl)c4)c(Cl)c3)n2)c1 [GW659008],14%
5,Cn1ccc2ncnc(Oc3ccc(NC(=O)Nc4ccccc4)cc3)c21,42%
6,Cc1ccc(C(=O)Nc2ccc(Nc3ccnc4cc(-c5ccccn5)ccc34)cc2O)cc1.Cl [GW440146],14%
7,Cc1c(O)cccc1Nc1ccnc2ccc(C(F)(F)F)cc12.Cl [GW466413],0%
8,CC(C)(C)c1ccc(C(=O)Nc2cn3cc(-c4cccnc4)ccc3n2)cc1,25%
9,CC1=C(C(=O)Nc2cc3cn[nH]c3cc2F)C(c2ccc(C(F)(F)F)cc2)CC(=O)N1 (centres unmarked) [GSK429286],4%
10,Cl.c1ccc(-c2n[nH]cc2-c2ccnc(-c3ccc(CN4CCOCC4)cc3)c2)nc1 [GW776245],13%
11,Cc1cccc(-c2cc(Nc3ccncc3)c3ccccc3n2)n1 [GSK223675],1%
12,Cc1cccc(-c2nc(Nc3ccncc3)c3ccccc3n2)n1 [GW855857],6%
13,COc1ccc2nc(-c3cccc(C)n3)nc(Nc3ccncc3)c2c1 [GSK204919],27%
14,COc1ccc(C2=C(Nc3cccc(C(=O)O)c3)C(=O)NC2=O)cc1 [SB-390765],17%
15,COc1ccc(Nc2nccc(-c3cccc(NC(=O)c4cc5cc(F)ccc5[nH]4)c3)n2)cc1 [GSK1229782],16%
16,CCCc1ccc(S(=O)(=O)NC2CCN(c3ccnc(Nc4ccc(F)cc4)n3)C2)cc1 (centres unmarked) [GSK1379715],2%
17,CC(=O)Nc1nc2cnc(Nc3cc(NC(=O)c4cccc(CCC#N)c4)ccc3C)nc2s1,7%

row,SMILES,%Inh
1,Cc1ccc(NC(=O)Nc2cc(C(C)(C)C)nn2-c2ccccc2)cc1 [GSK1014915],14%
2,Cc1cccc(-c2nc(Nc3ccc4[nH]ncc4c3)c3ccccc3n2)n1 [GW857175],15%
3,Cc1cccc(-c2nc(C)cc(Nc3ccncc3)n2)n1 [GSK257997],27%
4,CS(=O)(=O)c1ccc(-c2nc3n(c2-c2ccncc2)CCC3)cc1 [SKF-105942],1%
5,O=C(Nc1ccc2c(c1)OCO2)NC1CCN(c2ccnc(Nc3ccc(F)cc3)n2)C1 (centres unmarked) [GSK1379724],5%
6,O=c1cc(N2CCOCC2)nc2n(Cc3cccc(Cl)c3Cl)ccn12 [GSK2286295],25%
7,COC(=O)c1c(-c2ccccc2)c2cc(OC)ccc2c(=O)n1Cc1ccccc1,9%
8,O=C(Nc1ccccc1)Nc1cccc(Oc2ccc3nccn3n2)c1,0%
9,Fc1cc(Cl)ccc1Nc1ccnc2cc(I)ccc12 [GW551191],0%
10,Cc1ccc(NC(=O)Nc2cccc(Cl)c2)cc1-c1ccc(C(=O)Nc2ccncc2)cc1 [GSK1398468],0%
11,O=C(O)COc1ncnc2cc(-c3ccc4[nH]ncc4c3)sc12,0%
12,Cn1ccc2ncnc(Oc3cccc(C(=O)Nc4ccccc4)c3)c21,0%
13,Cc1ccccc1-n1cnc2c(N)ncnc21 [SKF-97510],12%
14,COc1cc2ncnc(Nc3ccc4nc(-c5ccccc5)[nH]c4c3)c2cc1OC.Cl [GW282450],10%
15,Cl.O=C(Nc1cccc(-c2nn3ncccc3c2-c2ccnc(Nc3cccnc3)n2)c1)c1c(F)cccc1F [GSK312879],24%
16,NC(=O)c1nnc2ccccc2c1N,90.1%
17,CN(C)CCN(C)C(=O)c1cc(-c2ccncc2)c(-c2ccc(Cl)c(O)c2)o1.Cl.Cl [SB-710397],0%
